Measurements published in PubChem BioAssay AID1159580 (chemical genetic matrix, 2015).
In all, about 5,500 compounds went through this assay and about 2,000 (36%) were called active. Another 18% or so got no clear call; they are omitted. Cut-off read from the data, not from the text of the source: active = normalized growth mostly below about 0.91 (no sharp cut-off); inconclusive = no clear call, values can overlap the other calls; inactive = mostly above about 0.92. This is one part of the list.

Assay: chemical genetic growth profiling, strain panel (AID 1159580);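 note: tested at 20 µM; growth read once vehicle control cultures reached saturation at 30 °C; 1 = growth at the plate median or of vehicle wells; lower values mean less growth of the strain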
Conditions: growth OD

Measured: normalized growth

CCN(CC)C(=O)c1cccc(C)c1
inactive: S. cerevisiae deletion strains, locus YKL009W, strain mrt4, stronger effect = lower value 0.956 | S. cerevisiae deletion strains, locus YKL068W, stronger effect = lower value 0.989 | S. cerevisiae deletion strains, locus YKL085W, strain MDH1 (second series), stronger effect = lower value 1 | S. cerevisiae deletion strains, locus YKL085W, strain MDH1, stronger effect = lower value 1 | S. cerevisiae deletion strains, locus YKL160W, strain elf1, stronger effect = lower value 1.02 | S. cerevisiae deletion strains, locus YKL190W, strain CNB1, stronger effect = lower value 0.988 | S. cerevisiae deletion strains, locus YKR001C, strain vps1, stronger effect = lower value 1.01 | S. cerevisiae deletion strains, locus YKR026C, strain gcn3, stronger effect = lower value 1.04 | S. cerevisiae deletion strains, locus YKR091W, strain srl3, stronger effect = lower value 1.03 | S. cerevisiae deletion strains, locus YLL001W, strain dnm1, stronger effect = lower value 1.03 | S. cerevisiae deletion strains, locus YLL026W, stronger effect = lower value 1.04 | S. cerevisiae deletion strains, locus YLL041C, strain sdh2, stronger effect = lower value 1.03 | S. cerevisiae deletion strains, locus YLR027C, strain aat2, stronger effect = lower value 1.02 | S. cerevisiae deletion strains, locus YLR039C, strain RIC1, stronger effect = lower value 1.06 | S. cerevisiae deletion strains, locus YLR058C, strain SHM2, stronger effect = lower value 1 | S. cerevisiae deletion strains, locus YLR102C, strain apc9, stronger effect = lower value 0.999 | S. cerevisiae deletion strains, locus YLR113W, strain HOG1, stronger effect = lower value 0.975 | S. cerevisiae deletion strains, locus YLR221C, strain rsa3, stronger effect = lower value 1.02 | S. cerevisiae deletion strains, locus YLR258W, strain gsy2, stronger effect = lower value 1.04 | S. cerevisiae deletion strains, locus YLR262C, strain YPT6 (second series), stronger effect = lower value 1.03 | S. cerevisiae deletion strains, locus YLR262C, strain YPT6, stronger effect = lower value 1.02 | S. cerevisiae deletion strains, locus YLR268W, strain sec22, stronger effect = lower value 0.978 | S. cerevisiae deletion strains, locus YLR320W, strain mms22, stronger effect = lower value 1.04 | S. cerevisiae deletion strains, locus YLR330W, strain CHS5, stronger effect = lower value 0.993 | S. cerevisiae deletion strains, locus YLR342W, strain FKS1 (second series), stronger effect = lower value 0.987 | S. cerevisiae deletion strains, locus YLR342W, strain FKS1, stronger effect = lower value 1.01 | S. cerevisiae deletion strains, locus YLR357W, strain rsc2, stronger effect = lower value 1.09 | S. cerevisiae deletion strains, locus YLR370C, strain arc18, stronger effect = lower value 1.03 | S. cerevisiae deletion strains, locus YLR371W, strain rom2, stronger effect = lower value 0.982 | S. cerevisiae deletion strains, locus YLR384C, strain iki3, stronger effect = lower value 1.06 | S. cerevisiae deletion strains, locus YLR418C, strain cdc73, stronger effect = lower value 1.05 | S. cerevisiae deletion strains, locus YML016C, strain PPZ1, stronger effect = lower value 1.01 | S. cerevisiae deletion strains, locus YML032C, strain rad52, stronger effect = lower value 0.995 | S. cerevisiae deletion strains, locus YML120C, strain ndi1, stronger effect = lower value 1.02 | S. cerevisiae deletion strains, locus YML124C, strain tub3, stronger effect = lower value 0.998 | S. cerevisiae deletion strains, locus YMR058W, strain fet3, stronger effect = lower value 1.04 | S. cerevisiae deletion strains, locus YMR078C, strain ctf18, stronger effect = lower value 0.994 | S. cerevisiae deletion strains, locus YMR125W, strain sto1, stronger effect = lower value 1.03 | S. cerevisiae deletion strains, locus YMR129W, stronger effect = lower value 1.03 | S. cerevisiae deletion strains, locus YMR205C, strain PFK2, stronger effect = lower value 1.06 | S. cerevisiae deletion strains, locus YMR223W, strain ubp8, stronger effect = lower value 1 | S. cerevisiae deletion strains, locus YMR231W, strain pep5, stronger effect = lower value 1.03 | S. cerevisiae deletion strains, locus YMR263W, strain SAP30, stronger effect = lower value 0.999 | S. cerevisiae deletion strains, locus YMR307W, strain GAS1, stronger effect = lower value 1.02 | S. cerevisiae deletion strains, locus YNL067W, strain RPL9B, stronger effect = lower value 1 | S. cerevisiae deletion strains, locus YNL071W, strain lat1, stronger effect = lower value 1.02 | S. cerevisiae deletion strains, locus YNL128W, strain TEP1, stronger effect = lower value 1 | S. cerevisiae deletion strains, locus YNL153C, strain GIM3, stronger effect = lower value 0.999 | S. cerevisiae deletion strains, locus YNL183C, strain NPR1, stronger effect = lower value 0.924 | S. cerevisiae deletion strains, locus YNL209W, strain ssb2, stronger effect = lower value 1.02 | S. cerevisiae deletion strains, locus YNL233W, strain BNI4, stronger effect = lower value 1.01 | S. cerevisiae deletion strains, locus YNL248C, strain rpa49, stronger effect = lower value 1.02 | S. cerevisiae deletion strains, locus YNL250W, strain rad50, stronger effect = lower value 0.994 | S. cerevisiae deletion strains, locus YNL271C, strain bni1, stronger effect = lower value 1 | S. cerevisiae deletion strains, locus YNL298W, strain CLA4, stronger effect = lower value 0.987 | S. cerevisiae deletion strains, locus YNL307C, strain MCK1, stronger effect = lower value 1.01 | S. cerevisiae deletion strains, locus YNL322C, strain KRE1 (second series), stronger effect = lower value 1.03 | S. cerevisiae deletion strains, locus YNL322C, strain KRE1, stronger effect = lower value 1 | S. cerevisiae deletion strains, locus YNR049C, strain mso1, stronger effect = lower value 1.03 | S. cerevisiae deletion strains, locus YNR052C, strain pop2, stronger effect = lower value 0.987 | S. cerevisiae deletion strains, locus YOL006C, strain TOP1, stronger effect = lower value 1.03 | S. cerevisiae deletion strains, locus YOL012C, strain htz1 0.893 | S. cerevisiae deletion strains, locus YOL147C, strain pex11, stronger effect = lower value 0.998 | S. cerevisiae deletion strains, locus YOR001W, strain rrp6, stronger effect = lower value 1.04 | S. cerevisiae deletion strains, locus YOR061W, strain CKA2, stronger effect = lower value 1 | S. cerevisiae deletion strains, locus YOR069W, strain VPS5, stronger effect = lower value 1.01 | S. cerevisiae deletion strains, locus YOR070C, strain gyp1, stronger effect = lower value 1.02 | S. cerevisiae deletion strains, locus YOR080W, strain dia2, stronger effect = lower value 1.04 | S. cerevisiae deletion strains, locus YOR083W, strain WHI5, stronger effect = lower value 1.01 | S. cerevisiae deletion strains, locus YOR106W, strain vam3, stronger effect = lower value 0.998 | S. cerevisiae deletion strains, locus YOR136W, strain idh2, stronger effect = lower value 0.999 | S. cerevisiae deletion strains, locus YOR144C, strain elg1, stronger effect = lower value 0.993 | S. cerevisiae deletion strains, locus YOR184W, strain ser1, stronger effect = lower value 0.978 | S. cerevisiae deletion strains, locus YOR231W, strain MKK1, stronger effect = lower value 0.971 | S. cerevisiae deletion strains, locus YOR265W, strain rbl2, stronger effect = lower value 1.03 | S. cerevisiae deletion strains, locus YOR270C, strain vph1, stronger effect = lower value 1.08 | S. cerevisiae deletion strains, locus YOR290C, strain snf2, stronger effect = lower value 1.01 | S. cerevisiae deletion strains, locus YOR316C, strain cot1, stronger effect = lower value 0.995 | S. cerevisiae deletion strains, locus YPL051W, strain arl3, stronger effect = lower value 1.02 | S. cerevisiae deletion strains, locus YPL055C, strain LGE1, stronger effect = lower value 0.951 | S. cerevisiae deletion strains, locus YPL078C, strain atp4, stronger effect = lower value 1.03 | S. cerevisiae deletion strains, locus YPL106C, strain sse1, stronger effect = lower value 1.11 | S. cerevisiae deletion strains, locus YPL240C, strain hsp82, stronger effect = lower value 1.02 | S. cerevisiae deletion strains, locus YPL241C, strain CIN2, stronger effect = lower value 0.991 | S. cerevisiae deletion strains, locus YPL256C, strain CLN2, stronger effect = lower value 0.983 | S. cerevisiae deletion strains, locus YPR119W, strain clb2, stronger effect = lower value 1 | S. cerevisiae deletion strains, locus YPR141C, strain kar3, stronger effect = lower value 1 | S. cerevisiae deletion strains, locus YPR163C, strain tif3, stronger effect = lower value 0.996 | S. cerevisiae deletion strains, locus YPR167C, strain met16, stronger effect = lower value 0.999 | S. cerevisiae deletion strains, strain wtn01, stronger effect = lower value 0.988 | S. cerevisiae strains, strain wild type, stronger effect = lower value 1
